Laboratory results published in PubChem BioAssay AID1347416 (National Center for Advancing Translational Sciences (NCATS), 2020).
In all, about 4,100 compounds went through this assay and about 1,600 (39%) were called active. Another 25% or so got no clear call; they are omitted. The list shows a part of the results. A number with no mark means an inactive call. The call rests on the fitted dose curve; in most records, active means well fitted inhibition curve with a large enough effect; inconclusive means small, poorly fitted or top-dose-only effect; inactive means no such curve, though single readings can be large or run the other way.

Assay: qHTS Validation assay for Inhibitors of Plasmodium falciparum Dd2 growth in vitro; further: nearly all actives have a fitted effect of over 70% in size
Conditions: P. falciparum Dd2 in RBCs, SYBR Green growth, 72 h; series mostly up to 28.7 µM; activity change, negative = inhibition: at the top concentration
Text: Malaria, a parasitic disease spread to humans through the bite of a Plasmodium infected Anopheles mosquito, continues to be a global health burden affecting millions of people, with an estimated 228 million cases and 405,000 deaths in 2018. Concerns about safety and limitations of current antimalarial treatments strongly emphasize the need to develop new therapeutic options. The scarce number of chemotypes and validated drug targets with efficacy against the liver stage, have hindered development of new antimalarials. To address this, a chemoprophylactic drug discovery effort was conducted through a combined phenotypic high-throughput asexual blood stage and liver stage screen, providing a robust foundation to identify liver-stage active lead chemotypes. Compounds were initially screened against Plasmodium falciparum Dd2 strain parasites using a in vitro SYBRGreen-1 based 72 hr proliferation assay to identify novel chemotypes to advance to liver stage assays. NIH/NCATS Early Translation Branch Assay Submitter (PI): Anton Simeonov Ph.D.
[…] Assay Protocol: PROTOCOL TABLE (as described by Inglese et al., 2007) SEQUENCE No. (e.g., 1, 2, 3, etc.); PARAMETER (e.g., Cells, Incubation, Reagent, etc.); VALUE; DESCRIPTION SEQUENCE, Parameter, Description 1; Reagent; 3 uL complete malaria growth medium, 1536 TC treated Black clear bottom plate 2; Controls; 23 nL positive control artesunate (300 nM final) to column 1; Neutral control DMSO to columns 2-4 3; Compound; 23 nL of compounds in dose response concentration (29 uM to 0.5 nM final) 4; Reagent; 5 uL malaria infected red blood cells (2.5% hematocrit final, 0.3% parasitemia 5; Time; 72 hours at 37C (5% O2, 5% CO2, 90% N2; 95% Rh) 6; Reagent; 2 uL lysis buffer/SYBRGreen-1, 25 sec shake immediately following dispense 7; Time; ~16 hours at 37C (5% O2, 5% CO2, 90% N2; 95% Rh) 8; Detector; EnVision (PerkinElmer) bottom read at 485/14nm excitation and 535/25 nm emission NOTES (numbers refer to sequence above): 1; Complete Malaria Growth Media: 1X RPMI-1640 w/L-glutamine, 5.5g/L Albumax II, 367 uM Hypoxanthine, 25 mM HEPES, 0.25% Sodium Bicarbonate, 35 uM Gentamicin sulfate 2; Controls were added using the Kalypsis Pintool (Wako USA) equipped with 1536 pinhead 3; Compounds were added in a 7-point, titration with a high final concentration of 29 uM by Pintool from seven inter-plate titrations of library plates and two DMSO control plates at the beginning and end (see Yasgar et al., 2008). 4; Red blood cells infected with Plasmodium falciparum Dd2 parasites were used. 6; Lysis buffer: 20 mM Tris-HCl, 10 mM EDTA, 0.16% Saponin, 1.6% Triton-X, 10X SYBR Green. REFERENCE: Inglese J, Shamu CE, Guy RK. 2007. Reporting data from high-throughput screening of small-molecule libraries. Nat Chem Biol. doi:10.1038/nchembio0807-438 Yasgar A, Shinn P, Jadhav A, Auld D, Michael S, Zheng W, Austin CP, Inglese J, Simeonov A. 2008. Compound Management for Quantitative High-Throughput Screening. J Lab Autom 13:79-89. doi:10.1016/j.jala.2007.12.004
On the % scale 0 is the no-effect control and ±100 the full control effect; potency means the concentration at half of the fitted maximal effect.

| SMILES | Potency | activity change, negative = inhibition |
| --- | --- | --- |
| O=C(Cc1ccccc1)N1CCCC2(CC(c3ccccn3)=NO2)C1 (stereo not drawn) |  | 39% |
| Cc1cn2nc(C(=O)NCc3ccccn3)cc2c(=O)[nH]1 |  | 6.06% |
| COc1ccc(-n2cc(CNCCCn3ccnc3)c(-c3ccccc3Cl)n2)cc1 | 3.35 µM (active) |  |
| O=S(=O)(c1ccccc1)c1nnn2c1nc(NC1CCN(Cc3ccccc3)CC1)c1cc(Cl)ccc12 | 2.99 µM (active) |  |
| CCc1nc2c(c(-c3ccc(O)cc3)n1)CCN(Cc1ccccc1C(F)(F)F)CC2 | 2.99 µM (active) |  |
| COc1ccc(C(=O)N2CCCC(O)(CN3CCCC3)C2)cc1Cl (stereo not drawn) |  | -13.3% |
| CCN1CCN(C(=O)c2ccc3c(Cl)c4c(nc3c2)CCCC4)CC1 |  | -2.92% |
| CC(C)OCCCNc1sc(S(=O)(=O)c2ccccc2)nc1S(=O)(=O)c1ccc(Cl)cc1 | 0.266 µM (active) |  |
| O=c1[nH]c(N2CCOCC2)nc2c1CCN(Cc1cc(Cl)ccc1F)CC2 | 2.37 µM (active) |  |
| CCC1CCCCN1CCCNC(=O)c1ccc2c(c1)sc1nc(-c3ccc(F)cc3)cn12 (stereo not drawn) | 1.5 µM (active) |  |
| Cc1cccc(-c2cc(C3CCN(S(=O)(=O)c4cccc(C#N)c4)CC3)[nH]n2)c1 | 15 µM (active) |  |
| CCN(Cc1nc2ccccc2n1C)c1ccccc1 |  | 6.82% |
| O=C(c1ccsc1)N1CC(n2cc(-c3ccccc3)nn2)C1 |  | 16.2% |
| COc1cccc(CC(=O)N2CCCn3nc(C)c(-c4ccccc4OCc4ccccc4)c32)c1 | 9.44 µM (active) |  |
| O=C(Nc1ccc(F)cc1)N1CCOc2ccc(CN3CCc4ccccc4C3)cc2C1 | 8.41 µM (active) |  |
| CCOC(=O)C1CCN(Cc2cc(Cl)c3ccccc3c2O)CC1 | 1.88 µM (active) |  |
| COc1ccc(-c2cc(-c3cccc(NC(C)=O)c3)cn3cncc23)cn1 | 21.7 µM (active) |  |
| O=C(c1ccc(-c2ncc3cnc(-c4ccccc4)cn23)cc1)N1CCc2cccnc21 | 17.2 µM (active) |  |
| O=C(c1ccc2c(c1)N(Cc1ccc(Cl)cc1)C(=O)c1ccccc1S2(=O)=O)N1CCCC1 |  | -8.99% |
| CCOc1ccc(-c2cn3c(n2)sc2cc(C(=O)NCCCc4ccccc4)ccc23)cc1 |  | -30.3% |
| COc1ccc(OC)c(-n2c(-c3cccc(O)c3)n[nH]c2=S)c1 | 4.22 µM (active) |  |
| Cc1cc(CN2CCC(CO)(Cc3ccccc3Cl)CC2)cc(C)c1O | 16.8 µM (active) |  |
| O=C(NC1CCCC1)N1CCC(Cc2nncn2CC2CC2)CC1 |  | 22.2% |
| CCCCn1c2c(c(=N)c3c1CCC3)CCC2 | 8.41 µM (active) |  |

| SMILES | Potency | activity change, negative = inhibition |
| --- | --- | --- |
| Cc1ccc(-c2nc(C)c(C(=O)O)s2)cc1 |  | 29.2% |
| NCC(=O)N1CCC(n2nccc2NC(=O)c2ccc3c(c2)OCO3)CC1 |  | 37.3% |
| CC1CCCN(Cc2c(O)ccc3c(=O)c(Oc4ccc(C(C)(C)C)cc4)c(C(F)(F)F)oc23)C1 (stereo not drawn) | 0.299 µM (active) |  |
| CCOC(=O)c1[nH]c(C)c(CCC(=O)N2CCN(c3cccc(C)c3C)CC2)c1C | 1.33 µM (active) |  |
| COC(=O)c1ccccc1NC(=O)Cn1c(=O)n(CCCC(=O)NCc2ccccc2Cl)c(=O)c2ccccc21 |  | -14.9% |
| Cc1ccccc1-c1cc(C(=O)N2CCC3(CC2)CC(O)CCO3)[nH]n1 (stereo not drawn) |  | 14.5% |
| Cc1ccc(NC(=O)c2c(NC(=O)c3ccco3)sc3c2CCC(C(C)(C)C)C3)c(C)c1 (stereo not drawn) |  | 11.1% |
| CN(C)CCNC(=O)c1ccc2c(c1)N(Cc1c(F)cccc1Cl)C(=O)c1ccccc1S2 | 2.11 µM (active) |  |
| CCN(CC)CCCNC(=O)C1CCN(S(=O)(=O)CC)CC1 |  | 9.31% |
| CCCCCCNC(=O)Cc1csc2nc(C)c(-c3cc(C)n(-c4cccc(C)c4)n3)c(=O)n12 | 15 µM (active) |  |
| CCSc1nc2sc3c(c2c(=O)n1-c1ccccc1)CCN(C)C3 | 6.68 µM (active) |  |
| Cn1cnnc1-c1nn(C)c2c1CN(C(=O)c1cc3ccccc3[nH]1)CC2 |  | -20.5% |
| COC1C(=O)N(c2cccc(F)c2)C12CCN(C(=O)c1cc3ccccc3[nH]1)CC2 (stereo not drawn) |  | -71.7% |
| O=C(NC[C@H]1OC[C@@H](NCc2ccccc2F)[C@@H]1O)Nc1ccccc1 |  | -11.3% [at 43.1 µM] |
| CCOc1ccc2nc(C)cc(Nc3ccc4c(c3)OCCO4)c2c1 | 6.68 µM (active) |  |
| CC1=C[C@@H](CNC(C)C)[C@H](C(C)C)C[C@H]1Cc1nnc(C(C)(C)C)o1 |  | -18.7% [at 43.1 µM] |
| COc1ccc(C(=O)Nc2ccc(OCc3cc(=O)n4ccccc4n3)cc2)cc1 |  | 13.9% |
| COc1ccc(NC(=O)c2ccc3c(c2)n(C)c(=O)c2ccnn23)cc1OC |  | -18.1% |
| COc1ccc(-c2ccc3ncc(Nc4ccncc4)n3n2)cc1OC | 4.85 µM (active) |  |
| COc1cccc(CN(C)C2CCc3ccccc32)c1 (stereo not drawn) |  | -11.5% [at 43.1 µM] |
| Cc1nnc2c(N3CCN(c4ccccc4)CC3)nc3ccc(C(=O)c4ccccc4)cc3n12 | 0.842 µM (active) |  |
| Cc1ccccc1C(=O)N1CCC(c2nn(-c3ccc(Cl)cc3)c(=O)[nH]2)CC1 |  | -11.6% |
| CCC(=O)N1CCCCCCN(C)C(=O)[C@@H]2CCC[C@@H]21 |  | 9.66% |
| COc1ccc(-c2noc(N3CCN(c4ccc(C)cc4)C(C)C3)n2)cc1OC (stereo not drawn) |  | 19.4% |
